Here are results for nine molecules from PubChem BioAssay (NCI).

The structures appear in SMILES notation. This is part of a sample that, as a whole, favours compounds with a hit. Of some 83,000 tested, about 20% had one in any assay.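 Single-dose data. Exposure time 48 hours. Values below 10 considered active.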 Values without a mark were called inactive. Activity calls are given as the source filed them.

Some test systems named below: HCT-15 colon; HT29 colon; SNB-75 CNS; SNB-19 CNS; U251 CNS; PC-3 prostate; SK-MEL-5 melanoma; UACC-62 melanoma; LOX IMVI melanoma; SK-MEL-28 melanoma; SK-MEL-2 melanoma; SN12C renal; UO-31 renal; TK-10 renal; ACHN renal; CAKI-1 renal; A498 renal; CCRF-CEM leukemia; EKVX NSCLC; MOLT-4 leukemia.
Common to all, as to experiment: NCI-60 one-dose screen, 48 h (100 = growth as untreated, 0 = no growth, -100 = all killed)
Settings in all cases: 10 µM

As to `Cc1nc2scc(-c3ccc(Cl)cc3)n2c(=O)c1CCN1CCOCC1`, the growth in the assay on HCT-15 colon is 105%; in the assay on HT29 colon it was 105%; in the assay with SNB-75 CNS, 84.6%; with SNB-19 CNS, 94.6%; in the assay with U251 CNS it was 96.7%; in the assay on PC-3 prostate, 87.5%. For the same molecule, the growth was 94.5% with SK-MEL-5 melanoma; 85.6% with UACC-62 melanoma; 97.5% with LOX IMVI melanoma; 102% in the assay on SK-MEL-28 melanoma; 105% with SK-MEL-2 melanoma; 94% in the assay with SN12C renal. In addition, the growth with UO-31 renal is 57.5%; in the assay with TK-10 renal it was 142%; with ACHN renal, 89.4%; in the assay with CAKI-1 renal, 84.6%; in the assay on A498 renal it was 119%; in the assay with CCRF-CEM leukemia, 93.6%.

For `Fc1ccc(Nc2ccnc(N3CCN(c4ccnc5cc(Cl)ccc45)CC3)n2)cc1`, the growth with HCT-15 colon was 38.4%; in the assay with HT29 colon it was 22.3%; in the assay with SNB-75 CNS, 74.2%; in the assay with SNB-19 CNS, 65.7%; in the assay on U251 CNS, 47%; in the assay on PC-3 prostate, 23%. Also, the growth in the assay on SK-MEL-5 melanoma is 26%; in the assay with UACC-62 melanoma, 45.3%; in the assay with LOX IMVI melanoma, 49.8%; with SK-MEL-28 melanoma, 81%; in the assay with SK-MEL-2 melanoma, 60.3%; in the assay with SN12C renal it was 49%. Besides, the growth in the assay with UO-31 renal is 7.09% (active); in the assay with TK-10 renal, 30.5%; in the assay with ACHN renal, 38.7%; in the assay with CAKI-1 renal it was 41.9%; in the assay with A498 renal, 22.7%; in the assay with CCRF-CEM leukemia, 40.1%.

Regarding `C=CCc1cc(Nc2c3ccc(Cl)cc3nc3ccc(OC)cc23)cc(CN(CC)CC)c1O`, the growth in the assay on HCT-15 colon was 9.53% (active); in the assay with HT29 colon it was 3.04% (active); in the assay with SNB-75 CNS, 13%; in the assay on SNB-19 CNS, 20.6%; with U251 CNS, 12.5%; in the assay with PC-3 prostate, 9.79% (active). Further, the growth was -92.7% (active) in the assay on SK-MEL-5 melanoma; 19.1% with UACC-62 melanoma; -32.9% (active) in the assay on LOX IMVI melanoma; 39.1% with SK-MEL-28 melanoma; 18.5% in the assay on SK-MEL-2 melanoma; 0.403% (active) in the assay with EKVX NSCLC. The growth with UO-31 renal is 5.47% (active); in the assay on TK-10 renal, 12.7%; in the assay with ACHN renal, 4.15% (active); in the assay on CAKI-1 renal, 7.85% (active); with CCRF-CEM leukemia, 5.06% (active).

Regarding `CC(=O)Nc1ccc(Sc2ccc(NC(C)=O)cc2)cc1`, the growth in the assay on HCT-15 colon was 98.9%; in the assay on HT29 colon, 91.2%; in the assay with SNB-75 CNS, 84.1%; with SNB-19 CNS, 106%; in the assay on U251 CNS it was 95.9%; with PC-3 prostate it was 65.5%. Also, the growth is 105% with SK-MEL-5 melanoma; 96.5% with UACC-62 melanoma; 96.3% in the assay with LOX IMVI melanoma; 102% in the assay on SK-MEL-28 melanoma; 98.9% in the assay on SK-MEL-2 melanoma; 96.3% with EKVX NSCLC. For the same molecule, the growth was 81% in the assay on UO-31 renal; 95.9% with ACHN renal; 95.3% with CAKI-1 renal; 106% in the assay on A498 renal; 89.8% with CCRF-CEM leukemia; 71.6% in the assay on MOLT-4 leukemia.

`COc1cc(C2=Nc3c/c(=C\c4c(O)[nH]c5ccc(Cl)cc45)ccc3=N2)cc(OC)c1OC`: the growth is 24.8% with HCT-15 colon; -73.3% (active) in the assay with HT29 colon; 50.1% with SNB-75 CNS; -30.9% (active) with SNB-19 CNS; -90.6% (active) with U251 CNS; 21.7% in the assay on PC-3 prostate. Besides, the growth was -92.2% (active) in the assay on SK-MEL-5 melanoma; 31.8% in the assay with UACC-62 melanoma; 2.31% (active) with LOX IMVI melanoma; -35.7% (active) with SK-MEL-28 melanoma; 31.1% with SK-MEL-2 melanoma; 77.7% in the assay with EKVX NSCLC. The growth in the assay with UO-31 renal is 35.5%; in the assay with TK-10 renal it was 35%; in the assay with ACHN renal, 73.2%; with CAKI-1 renal, 50.4%; with A498 renal it was 93.4%; in the assay on CCRF-CEM leukemia it was 8.61% (active). In addition, the growth with MOLT-4 leukemia is 10.3%.

As for `CS(=O)(=O)Nc1ccc([N+](=O)[O-])cc1Oc1ccccc1`, the growth was 104% with HCT-15 colon; 99.9% in the assay on HT29 colon; 110% with SNB-75 CNS; 104% in the assay on SNB-19 CNS; 90.4% in the assay on U251 CNS; 95.4% in the assay with PC-3 prostate. Besides, the growth with SK-MEL-5 melanoma is 84.2%; in the assay with UACC-62 melanoma it was 89.8%; in the assay with LOX IMVI melanoma it was 88.2%; with SK-MEL-28 melanoma it was 118%; with SK-MEL-2 melanoma, 125%; in the assay with EKVX NSCLC, 87.6%. In addition, the growth with UO-31 renal is 81.5%; with TK-10 renal, 117%; in the assay with CAKI-1 renal, 78.7%; in the assay on A498 renal, 92%; with CCRF-CEM leukemia it was 85.5%; with MOLT-4 leukemia it was 84.8%.

As to `O=C(N/N=C\c1cc(Cl)ccc1O)c1ccncc1`, the growth in the assay on HCT-15 colon was 26.3%; with HT29 colon it was 65.4%; in the assay with SNB-75 CNS, 74.2%; in the assay on SNB-19 CNS it was 62%; in the assay on U251 CNS, 43.9%; in the assay with PC-3 prostate, 61%. Besides, the growth in the assay on SK-MEL-5 melanoma was 37%; in the assay on UACC-62 melanoma it was 46.2%; in the assay on LOX IMVI melanoma, 30.9%; with SK-MEL-28 melanoma it was 64.5%; in the assay on SK-MEL-2 melanoma it was 96.9%; in the assay on EKVX NSCLC it was 83.2%. Moreover, the growth in the assay on UO-31 renal is 41.6%; with TK-10 renal it was 66.3%; in the assay with ACHN renal it was 27.7%; in the assay on CAKI-1 renal, 49.2%; in the assay on CCRF-CEM leukemia it was 11.3%; in the assay with MOLT-4 leukemia, 15.9%.

Regarding `Cc1noc(C)c1-c1ccc2nc(NC(=O)[C@H]3CCN(C#N)C3)cn2c1`, the growth with HCT-15 colon is 84.4%; in the assay with HT29 colon, 78.1%; in the assay on SNB-75 CNS, 67.7%; in the assay on SNB-19 CNS it was 108%; in the assay on U251 CNS it was 93.7%; in the assay with PC-3 prostate, 91.7%. In addition, the growth was 86.6% in the assay with SK-MEL-5 melanoma; 77.7% in the assay on UACC-62 melanoma; 77.7% in the assay with LOX IMVI melanoma; 104% in the assay with SK-MEL-28 melanoma; 74.1% in the assay on SK-MEL-2 melanoma; 94% with EKVX NSCLC. In addition, the growth is 66.9% in the assay on UO-31 renal; 81.2% in the assay with TK-10 renal; 65.3% in the assay with ACHN renal; 74.4% with CAKI-1 renal; 88.9% in the assay on A498 renal; 105% with CCRF-CEM leukemia. Moreover, the growth in the assay with MOLT-4 leukemia is 95.9%.

Consider `CN(C)c1ccc2c(c1)OC(N)=C(C#N)C2c1ccc2c(c1)CCCN2C` (centres undefined), for which the growth in the assay on HCT-15 colon is 15.8%; with HT29 colon, 10.5%; in the assay on SNB-75 CNS, 42.7%; with SNB-19 CNS, 33.3%; with U251 CNS it was 19.5%; in the assay with PC-3 prostate it was 27.3%. The growth in the assay on SK-MEL-5 melanoma is 21.4%; with UACC-62 melanoma, 34.4%; with LOX IMVI melanoma it was 42%; in the assay on SK-MEL-28 melanoma, 61.5%; with SK-MEL-2 melanoma, 30.7%; in the assay on EKVX NSCLC it was 34.5%. Besides, the growth in the assay with UO-31 renal was 51.4%; in the assay with TK-10 renal, 70.3%; in the assay with ACHN renal, 52.8%; in the assay with CAKI-1 renal it was 40%; in the assay on A498 renal, -8.42% (active); in the assay on CCRF-CEM leukemia, 24.5%. Besides, in the assay on MOLT-4 leukemia, the growth is 35.8%.
